From PubChem
A selection: hits, their analogues and other compounds. The true share with any hit is near 5%.
USP2a inhib: qHTS Assay for Inhibitors of Ubiquitin-specific Protease USP2a | Ubiquitin carboxyl-terminal hydrolase 2 (Homo sapiens), O75604 | USP2a enzymatic assay, qHTS inhibition | Potency, µM (doses to about 38.3 µM), hits mostly inhibitors | 60,000 compounds, 0.1% hits; also: nearly all actives have a fitted effect of over 60% in size
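USP2 core (20 nM final) was preincubated with compound for 30 min at RT in 20 mM Tris-HCl pH 8.0, 2 mM CaCl2, 2 mM beta-mercaptoethanol; Ub-PLA2 (20 nM) plus NBD C6-HPC (20 uM) then added, fluorescence read after 2.5 h.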
CRE Fsk mod: Cell signaling CRE-BLA (Fsk stim); AID 662, 2007; 71,000 compounds, 2.5% hits; Potency, µM (top dose mostly 38.2 µM), usual class: activators; CHO CRE-bla reporter (cAMP response element driving beta-lactamase), forskolin EC10, beta-lactamase ratio; active = well fitted activation curve with a large enough effect in the signal ratio, with a control signal flat, not every such curve was filed as active; inconclusive = small, poorly fitted or top-dose-only effect, or effect the other way, or a change in a side signal; the % refers to the signal ratio
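Reporter-gene assay: CHO cells with beta-lactamase behind cAMP responsive elements, co-treated with compound and EC10 NKH 477 for 3 hours at 37 degrees Celsius. Activity came from the 460/530 nm CCF4 emission ratio.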
TSHR agonist: qHTS Assay for Agonists of the Thyroid Stimulating Hormone Receptor; Thyrotropin receptor (Homo sapiens), P16473; Potency, µM (doses to about 57.1 µM), actives largely listed as activators; AID 926, 2007; HEK293-CNG-TSHR cells (CNG channel as cAMP sensor), membrane potential dye, cAMP; 73,000 compounds, 0.48% hits; active = well fitted activation curve with a large enough effect in the main read-out, with a control signal flat, not every such curve was filed as active; inconclusive = small, poorly fitted or top-dose-only effect, or a change in a side signal; inactive = no such curve, though single readings can be large or run the other way; reference of the percent scale not stated here;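 also: the control signal comes from parental cells without the receptor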
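HEK 293 cells stably expressing TSHR and a modified CNG channel, with CNG-only parental cells as counterscreen, were preloaded 60 min at room temperature with membrane potential dye containing 100 uM RO 20-1724. Compound exposure was 30 min, and depolarization was read as fluorescence at 590 nm.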
Caspase-7 inhib: qHTS Assay for Allosteric/Competitive Inhibitors of Caspase-7; 75,000 compounds, 0.02% hits; AID 889, 2007; recombinant caspase-7, Ac-DEVD-AFC fluorescence rate; Potency, µM (titrated, usually from 57.5 µM), most hits filed as inhibitors; P55210; active = well fitted inhibition curve with a large enough effect in the main read-out, with a control signal flat, not every such curve was filed as active; inconclusive = small, poorly fitted or top-dose-only effect, or a change in a side signal
HEK293 cAMP ctrl: qHTS Assay for Agonists of the Thyroid Stimulating Hormone Receptor: Activators of Intracellular cAMP Concentrations in Parental HEK 293; Potency, µM (highest dose often 57.1 µM), actives largely listed as activators; parental HEK293 CNG cAMP sensor, membrane potential fluorescence; AID 938, 2007; 73,000 compounds, 2.5% hits; also: nearly all actives have a fitted effect of over 55% in size
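Parental HEK 293 cells stably expressing a modified CNG channel (no TSHR) report cAMP rise as membrane depolarization. Membrane potential dye with 100 uM RO 20-1724 was loaded for 60 min at room temperature, then compound added for 30 min; fluorescence read at 590 nm.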
Casp1 inh: qHTS Assay for Allosteric/Competitive Inhibitors of Caspase-1. Potency, µM (top dose mostly 57.5 µM), hits mostly inhibitors. 75,000 compounds, 0.03% hits. AID 900, 2007. Caspase-1 enzyme, Ac-WEHD-AFC fluorogenic rate
HEK293 cAMP cnt: Confirmation Concentration-Response Assay for Agonists of the Thyroid Stimulating Hormone Receptor: Activators of Intracellular cAMP Concentrations in Parental HEK 293. activity change, negative = inhibition, % at 32.9 µM. shares compounds with TSHR agonist. 150 tested, under 10 active. parental HEK293 CNG biosensor, cAMP membrane potential fluorescence
Numbers stand for hits; n = inactive; u = inconclusive; x = no result shown; [ ] = another dose, or the depositor's remark. Unless noted, calls follow the shape of the dose curve; as a rule, active = well fitted curve in the direction sought with a large enough effect; inconclusive = small, poorly fitted or top-dose-only effect, or another doubt; inactive = no such curve, though single readings can be large; an effect the other way counts as inactive or inconclusive.

SMILES	USP2a inhib	CRE Fsk mod	TSHR agonist	Caspase-7 inhib	HEK293 cAMP ctrl	Casp1 inh	HEK293 cAMP cnt
N=C(N)c1ccc(/C=C\c2ccc(C(=N)N)cc2)cc1	x	n[7.6 µM]	n[11.4 µM]	n[11.5 µM]	n[11.4 µM]	n[11.5 µM]	x
CCc1ccccc1NC1=NCC(=O)N1Cc1ccc(OC)cc1	n	n	7.94µM	n	n	n	n
C=C1C[C@@]23C[C@]1(O)CC[C@@H]2[C@]12C=C[C@@H](O)[C@@](C)(C(=O)O1)[C@@H]2[C@@H]3C(=O)O	x	u	n	x	n	x	x
Cc1cccc(NS(=O)(=O)c2cc(C(=O)O)ccc2Cl)c1	x	x	n	n	n	n	x
Cc1ccccc1-c1nc(CN2CCC(C(=O)N3CCN(c4ccccn4)CC3)CC2)c(C)o1	x	n	n	n	n	n	n
Cc1occc1-c1nnc(SCC(=O)Nc2ccccc2)n1C(C)c1ccccc1 (stereo unspecified)	n	n	7.94µM	n	n	n	n
O=C(c1ccc(-n2c(=O)c(=O)[nH]c3ccccc32)cc1)N1CCCN(Cc2ccccc2)CC1	x	x	n	n	n	n	x
COc1ccc(COC(=O)N/N=C2/C[C@@H](O)[C@@H](O)[C@@H]3[C@@H]4C(=O)N(Cc5ccc6c(c5)OCO6)C(=O)[C@H]4CC[C@@H]23)cc1	x	x	n[11.4 µM]	n[11.5 µM]	n[11.4 µM]	n[11.5 µM]	x
O=C(CN(Cc1ccccc1Cl)C(=O)Cn1nnc(-c2cccs2)n1)NCC1CCCO1 (stereo unspecified)	x	n	6.31µM	n	n	n	n
O=C(c1ccc(Br)o1)N(Cc1ccccc1)c1ccccn1	n	n	u	n	u	n	n
N#C/C(=C\C1CC=CCC1)c1nc2ccccc2[nH]1 (stereo unspecified)	n	n	u	n	u	n	x
CCC(C)C1C(C#N)=C(N)Oc2n[nH]c(C)c21 (stereo unspecified)	x	n	n	n	n	n	x
c1ccc(-n2cnc3cc(NCc4ccncc4)ccc32)cc1	n	u	n	n	n	n	n
O=C1c2ccccc2C(=O)N1Cc1nc(-c2ccccc2)no1	n	u	n	n	n	n	n
CN1CCN(CCCN)CC1	x	n[7.6 µM]	n[11.4 µM]	n[11.5 µM]	n[11.4 µM]	n[11.5 µM]	x
N=c1c(C(=O)NCc2ccc(F)cc2)cc2c(=O)n3ccccc3nc2n1Cc1ccco1	n	u	n	u	n	x	n
Cc1cnc(NC(=O)c2ccc3c(c2)C(=O)N(Cc2ccco2)C3=O)s1	n	n	n	n	n	n	n
O=C(O)CN(c1ccc(F)cc1)S(=O)(=O)c1ccc2c(c1)OCCO2	x	x	n	n	n	n	x
Brc1ccc(Oc2nnnn2-c2ccccc2)cc1	x	n	25.1µM	n	n	n	n
COc1cc(OC)cc(-c2nnc(SCC(=O)N(C(C)C)C(C)C)o2)c1	n	n	25.1µM	n	n	n	n
COc1cccc(C2CC(c3ccccc3OC)n3nc(N)nc3N2)c1 (stereo unspecified)	x	n	n	n	n	n	n
C[C@]12CC[C@H]3c4ccc(O)cc4CC[C@@H]3[C@H]1CC[C@@H]2OC(=O)CCc1ccccc1	x	n[7.6 µM]	n[11.4 µM]	n[11.5 µM]	n[11.4 µM]	n[11.5 µM]	x
CC1(C)CC2CC(C)(CN2S(=O)(=O)c2ccc(N)cc2)C1 (stereo unspecified)	n	n	25.1µM	n	n	n	n
Cn1cccc1Cc1nnc(SCC(N)=O)n1CCc1ccccc1	x	n	n	n	n	n	n
Cc1cc(N2CCN(S(=O)(=O)Cc3ccccc3)CC2)n2ncnc2n1	n	n	n	n	n	n	x
SMILES	USP2a inhib	CRE Fsk mod	TSHR agonist	Caspase-7 inhib	HEK293 cAMP ctrl	Casp1 inh	HEK293 cAMP cnt
Nc1ccc(F)cc1F	x	n	n	n	n	n	x
Cc1c(C(=O)Nc2ccc3c(c2)OCO3)sc2nc(-c3ccccc3)cn12	n	n	u	n	u	n	x
Cc1nn(C)c(C)c1S(=O)(=O)N(CC(=O)Nc1nccs1)c1ccc(C(C)C)cc1	x	n	7.94µM	n	n	n	n
Cc1oc2c(CN3CCOCC3)c(O)ccc2c(=O)c1-c1ccccc1	n	n	n	n	n	n	n
Cc1cc(C(=O)OCCO)c(C#N)c(N)n1	n	u	n	u	n	x	x
O=C(CN(Cc1ccc(F)cc1)S(=O)(=O)c1ccccc1)N1CCCCC1	n	n	25.1µM	n	n	n	n
CCOC(=O)c1ccc(NC(=O)c2ccc(CN3CCOCC3)cc2)cc1	n	n	x	n	n	n	n
O=C1C2C3CCCC3=C3CCCC3C2C(=O)N1c1ccc(Cl)cc1 (stereo unspecified)	n	n	3.16µM	n	n	u	n
COc1cc(/C=N/n2c(SC)nnc(C(C)(C)C)c2=O)ccc1O	n	u	n	n	n	n	n
Cc1c(N=C=O)cccc1N=C=O	x	n	n	n	n	n	x
CCOC(=O)CCc1c(C)nc2c(c(C)nn2C(C)(C)C)c1C	x	n	25.1µM	n	n	n	n
COc1cc2c3cc1Oc1cc(ccc1O)C[C@@H]1c4c(cc(OC)c(O)c4Oc4ccc(cc4)C[C@H]3[N+](C)(C)CC2)CC[N+]1(C)C	x	n[7.6 µM]	u	n[11.5 µM]	u	n[11.5 µM]	x
CCSCCOC(=O)C1=C(C)N(C)C(=O)NC1c1cc(OC)ccc1OC (stereo unspecified)	x	n	25.1µM	n	n	n	n
O=C1C2=CC[C@H]3C(=O)N(c4cccc(Oc5ccccc5)c4)C(=O)[C@@H]3[C@@H]2[C@H](O)[C@@H]2O[C@H]12	x	x	n[11.4 µM]	n[11.5 µM]	n[11.4 µM]	n[11.5 µM]	x
CC(=O)N1CCCc2cc(S(=O)(=O)N(CC(C)C)CC(C)C)ccc21	n	n	12.6µM	n	n	n	n
COc1ccc(C2Nc3ccccc3C(=O)N2Cc2ccco2)cc1COc1ccc(NC(C)=O)cc1 (stereo unspecified)	n	n	0.631µM	n	n	n	n
c1nc2sc3c(c2c2nnnn12)CCCC3	n	u	n	n	n	n	x
Cc1c(S(=O)(=O)Nc2ccc3c(c2)OCCO3)c(=O)n(C)c(=O)n1C	x	n	n[11.4 µM]	n	n	n	x
CCOc1ccccc1/C=C(\C#N)C(N)=O	x	n[7.6 µM]	n[11.4 µM]	n[11.5 µM]	n[11.4 µM]	n[11.5 µM]	x
O=[N+]([O-])c1ccc(NN=C2c3ccccc3Cc3ccccc32)c([N+](=O)[O-])c1	x	n[7.6 µM]	n[11.4 µM]	n[11.5 µM]	n[11.4 µM]	n[11.5 µM]	x
